In PubChem BioAssay AID1259343 (VanderVen Lab, College of Veterinary Medicine, Cornell …, 2017):
Screen size: about 6,200 compounds; about 2,900 (47%) were called active. The set was probably picked from earlier hits. This is one part of the list. A number with no mark means an inactive call. Rule as the data show it: active = inhibition above about 50%; inactive = the rest.

Assay: Mycobacterium tuberculosis growth inhibition, primary screen (AID 1259343)
Settings: inhibition: at 10 µM, stronger effect = higher value; outcome: 10 uM

Structure (SMILES)	inhibition
CN(Cc1ccc(OC(F)F)cc1)S(=O)(=O)c1cccc(C#N)c1	28%
CC(=O)Nc1ccc(Sc2ncnc3sccc23)cc1	0.26%
NC(=S)NN=Cc1ccc(-c2ccc(SC(F)F)cc2)o1	103% (active)
CC(=O)Nc1cccc2c1NCCC2	-0.59%
COc1cccc(-c2cn3c(C(=O)Nc4ccccn4)csc3n2)c1	75.6% (active)
COc1ccc2cc(C3CN(Cc4noc(C5CC5)n4)CCO3)ccc2c1 (stereo not given)	23.6%
O=C1N=c2ccccc2=C1N=Nc1c(O)[nH]c2c(Cl)cc(Cl)cc12	80% (active)
FC(F)(F)c1ccc(Sc2ncccn2)nc1	-12%
CCC1CCC(=NNC(=O)c2ccc(COc3ccccc3)cc2)CC1 (stereo not given)	97.1% (active)
COc1ccnc(CS(=O)c2nc3ccc(OC(F)F)cc3[nH]2)c1OC (stereo not given)	100% (active)
Cc1ccc(C(=O)Nc2ccccc2SCC(F)(F)F)cc1	45.2%
Cc1cc(C=NNC(N)=S)c(C)n1CC(F)(F)F	4.28%
CC1=C(C(=O)OCCOc2ccccc2)C(c2ccccc2[N+](=O)[O-])NC(=O)N1C (stereo not given)	-7.53%
CCCc1cc(Nc2ccc(NC(C)=O)cc2)n2ncc(-c3ccccc3)c2n1	-6.07%
CCCC(=O)N1CCCC1C(=O)Nc1ccc(-c2ccccc2)nn1 (stereo not given)	-13%
CC(NC(=O)C1=NNC(=O)CC1)C1CC2CCC1C2 (stereo not given)	27.1%
O=C(Nc1nc(-c2ccccn2)cs1)c1cccc(N2CCCC2=O)c1	100% (active)
N#CC1(c2ccccc2)CCC2(CC1)N=C(N)Nc1nc3cc4c(cc3n12)OCCCO4 (stereo not given)	45.8%
O=S(=O)(CCCOc1ccc2c(c1)OCO2)NC1CCCCC1	99.2% (active)
Fc1ccc(NN=C2c3ccccc3-c3ccccc32)cc1	44.1%
O=C(C=Cc1cccs1)NCc1ccc2c(c1)OCO2	-6.77%
Cc1cccc(C)c1NC(=O)C[N+](C)(C)C	65.2% (active)
CC(C)n1c(CCC(=O)O)ccc1-c1ccc(Br)cc1	50.3% (active)
O=P1(Nc2ccc(-c3ccccc3)cc2)C=C(c2ccccc2)OC(c2ccccc2)=C1	98.4% (active)
CCC1CCc2sc(C(=O)O)cc2C1 (stereo not given)	85.9% (active)

Structure (SMILES)	inhibition
CN(CCC(O)c1ccccc1)C(=O)c1ccc(Cl)s1 (stereo not given)	13.2%
Cc1ccccc1N=C1NN=C(c2ccccc2F)CS1	68.3% (active)
CC(C)Oc1ccc(CNC(=O)c2ccco2)cc1F	99.8% (active)
COc1ccc(-c2cc3nc(C)cc(NC(C)c4ccccc4)n3n2)cc1OC (stereo not given)	26.1%
CCc1ccc(-c2nc(C)c(C(=O)Nc3ccc(OC)nc3)s2)cc1	42.7%
CC1=Nn2cc(-c3ccccc3)nc2SC1c1ccccc1 (stereo not given)	20.8%
N#Cc1nc(COc2ccc(Cl)cc2)oc1N1CCCC1	92.6% (active)
Cc1cccc(C(=O)Nc2cc(-c3cccs3)nn2-c2nc(C)cc(=O)[nH]2)c1	0.07%
Cn1c(-c2ccccc2)nnc1C(C#N)C(=O)C1CC=CCC1 (stereo not given)	93.3% (active)
Cc1oc(C)c(C(=O)NC(C)Cc2ccc(Cl)cc2)c1C (stereo not given)	42.4%
COc1ccc(-c2oncc2-c2ccccc2)c(O)c1	-29.6%
O=C(Nc1nncs1)c1ccc(C2CCCCC2)cc1	82.1% (active)
CC(OC1CC(=O)CC2C(=O)c3ccccc3C(=O)C12)c1ccccc1 (stereo not given)	94.3% (active)
CC(C)=CCN1N=C(c2ccccc2)C(O)O1 (stereo not given)	86% (active)
Clc1ccc(CSc2nnc(-c3ccco3)o2)c(Cl)c1	-6.93%
CN(C)c1ccc(N=C2N=C(Nc3ccc(N(C)C)cc3)c3ccccc32)cc1	44.8%
CC(C)CCNC(=O)c1ncc(Cl)c(Cl)c1Cl	81.3% (active)
CN1CCN(C(=O)c2cc(COc3cncc(Cl)c3)on2)CC1c1ccccc1 (stereo not given)	88% (active)
N#Cc1ccc(-c2ccc(OCC(=O)c3ccc4c(c3)CC(=O)N4)cc2)cc1	39.1%
Fc1cccc(Cl)c1C1Nc2cccc3cccc(c23)N1	-12.9%
Cc1ccc(NC(=O)c2ncoc2C(C)C)cc1Br	40.1%
Cc1ccccc1C(=O)OC1CCCN(C)C1 (stereo not given)	-3.69%
O=[N+]([O-])c1ccc(NN=C2CCCCCCC2)cc1	88.4% (active)
Cc1ccc(OCc2cc(C(=O)NCc3nc4ccccc4s3)no2)cc1C	92.1% (active)
NC(=O)C(c1ccc(F)cc1)N1CCOC(c2ccc(F)cc2)C1 (stereo not given)	-5.29%

Structure (SMILES)	inhibition
O=C(Nc1cccc2cccnc12)N1CCCC1C1CCCC1 (stereo not given)	27.2%
COCCCn1c(-c2ccccc2)nc2oc3cc(OC)ccc3c(=O)c2c1=O	-18.5%
CC1CC(N2CCN(c3nccs3)CC2)C(=O)O1 (stereo not given)	2.21%
Cc1nc2scc(-c3cccs3)c2c(=S)[nH]1	85.4% (active)
Cc1cc(C)n2nc(SCC(=O)Nc3ccc(C(C)C)cc3)nc2n1	84.4% (active)
COc1ccc(CC(=O)N2CCC(c3nc(-c4ccc(Cl)cc4F)no3)CC2)cc1	89% (active)
Cc1ccc(F)cc1NC(=O)CN(C)Cc1ccccc1F	86.7% (active)
COc1ccc(C(=O)NCC2CCCCC2)cc1F	70.9% (active)
Fc1ccc(CNc2ncnc3c2cnn3-c2ccc(F)cc2)cc1	-7.37%
CCc1ccc(C(O)c2ncc(-c3cccc(C)c3)[nH]2)cc1 (stereo not given)	56.7% (active)
Fc1ccc(N=c2scc(-c3ccc(OC(F)F)cc3)n2C2CC2)cc1	53.9% (active)
COc1ccc(N2CCN(Cc3cc(C)c(C)cc3O)CC2)cc1	83.8% (active)
O=C1CCCC(=NNC(=S)NC2CCCCC2)C1	55.2% (active)
Cc1cc(NC(=O)c2cccc(C(F)(F)F)c2)n(-c2nc3c(c(=O)[nH]2)CCC3)n1	100% (active)
Cc1cc2n(c1)CCn1c(C)ccc1-2	-18.7%
CCCS(=O)(=O)NCc1nc(NCCCc2ccccc2)c2ccccc2n1	33.8%
CC(C)c1cccc(N(C)Cc2cncn2C)c1	42.1%
c1ccc(Cc2nnc3sc(-c4ccco4)nn23)cc1	21.3%
O=C(Cn1nnc(-c2cccs2)n1)c1ccc(Cl)s1	77.8% (active)
Clc1ccccc1CSc1ncnc2c1nnn2Cc1ccccc1	-14.6%
Cc1ccc(Cn2nnc3c(SCC(=O)OCc4ccccc4)ncnc32)cc1	84.7% (active)
COc1cccc(-c2ccc(NC(=O)C3CCCN(C(=O)c4cnsn4)C3)cc2)c1 (stereo not given)	inactive
N#Cc1cccc(CSc2nnc(-c3cccc(Br)c3)o2)c1	5.74%
O=S(=O)(/C=C/c1ccccc1)Nc1ccccc1C(F)(F)F	78.4% (active)
Cc1cc(Cl)ccc1C(=O)C1CCCN(Cc2ccc(C#CCCO)cc2)C1 (stereo not given)	77.5% (active)
